Drawing on PubChem BioAssay (EPA / NIEHS), this text covers AC50 and outcome for six compounds.

The nature of test [1]: APR_HepG2_CellCycleArrest_24hr: Apredica 24-hour HepG2 Assay for Cell Cycle Arrest (AID 2282905).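 Further: cell cycle arrest scored as ratio of 2N to 4N nuclear DNA content.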 As to conditions: imaging, actives raise or lower the signal. The essentials:
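Cell cycle arrest is scored from nuclear DNA content measured by high-content imaging of Hoechst 33342-stained HepG2 cells following 24-hour treatment at ten concentrations up to 200 uM, with DMSO as baseline.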

The nature of test [2]: APR_HepG2_NuclearSize_24hr: Apredica 24-hour HepG2 Assay for Nuclear Size (AID 2282907). Particulars: high-content imaging, actives raise or lower the signal. The procedure, abridged:
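Compounds in DMSO (final 0.5%) were added to human HepG2 hepatoma cells at ten concentrations up to 200 uM for 24 hr. Fixed nuclei were stained with Hoechst 33342, and nuclear diameter was quantified from automated images.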

Test [3] in a line: APR_HepG2_CellLoss_24hr: Apredica 24-hour HepG2 Assay for Cell Loss (AID 2282908).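 Further: fit in both directions so a hit may be cell loss or gain.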 Particulars: high-content imaging. The essentials: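 Cell number is quantified by fluorescence imaging of Hoechst 33342-stained nuclei following dosing at 0.39–200 uM in 0.5% DMSO. Curves are fitted in both directions from the DMSO baseline.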
Test [4] in a line: APR_HepG2_MicrotubuleCSK_24hr: Apredica 24-hour HepG2 Assay for Microtubule CSK Stabilty (AID 2282909). As to conditions: HepG2 microtubule cytoskeleton imaging, actives raise or lower the signal. The procedure, abridged:
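Steps: dose HepG2 for 24 h (0.39–200 uM, 0.5% DMSO); fix 30 min in 3.7% formaldehyde at room temperature; permeabilize; stain alpha-tubulin 60 min; image microtubule cytoskeleton at 20x. Signal change fitted in both directions relative to DMSO.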

A short description of test [5]: APR_HepG2_MitoticArrest_24hr: Apredica 24-hour HepG2 Assay for Mitotic Arrest (AID 2282910). Particulars: high-content imaging, actives raise or lower the signal. The essentials:
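Compounds are dosed onto HepG2 cells across ten concentrations up to 200 uM for 24 hr. Cells are then fixed in 3.7% formaldehyde, permeabilised, and labelled for phospho-histone H3 and nuclei; images are scored by cell cycle analysis and fitted bidirectionally relative to DMSO.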

Test [6] is described as follows: APR_HepG2_MitoMembPot_24hr: Apredica 24-hour HepG2 Assay for Mitochondrial Membrane Potential (AID 2282911). As to conditions: imaging, actives raise or lower the signal. The procedure, abridged: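 Human hepatoma HepG2 cultures received ten compound concentrations up to 200 uM for 24 hr. Membrane-potential dye signal, captured by automated fluorescence microscopy, was scored for gain or loss against DMSO controls.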

Test [7] is described as follows: APR_HepG2_MitoMass_24hr: Apredica 24-hour HepG2 Assay for Mitochondrial Mass (AID 2282912). As to conditions: high-content imaging, actives raise or lower the signal. The essentials:
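The liver line HepG2 was dosed in duplicate across a 0.39–200 uM series, with final DMSO held at 0.5% v/v, and harvested at 24 hr. High-content imaging measured mitochondrial dye staining.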

Test [8] is described as follows: APR_HepG2_p53Act_24hr: Apredica 24-hour HepG2 Assay for p53 Activation (AID 2282913).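 Further: p53 protein immunofluorescence averaged per cell in HepG2 with Hoechst nuclei.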 Particulars: high-content imaging, actives raise or lower the signal. The procedure, abridged:
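Automated fluorescence imaging quantifies p53 immunostaining in HepG2 cells after a 24 hr exposure (0.39–200 uM, duplicate, 0.5% DMSO). Nuclei are located by Hoechst 33342 staining.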

Test [9] is described as follows: APR_HepG2_CellCycleArrest_72hr: Apredica 72-hour HepG2 Assay for Cell Cycle Arrest (AID 2282914). As to conditions: high-content imaging, actives raise or lower the signal. The procedure, abridged: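 Cell cycle arrest in HepG2 was scored from nuclear DNA content after 72 hr compound treatment (0.39–200 uM). Activity, either gain or loss, was fitted against the DMSO baseline.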

Test [10] in a line: APR_HepG2_CellLoss_72hr: Apredica 72-hour HepG2 Assay for Cell Loss (AID 2282915). Particulars: high-content imaging. The essentials:
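Cell number comes from Hoechst 33342-labelled nuclei, imaged at 20x after 3.7% formaldehyde fixation. Dosing was 0.39–200 uM, ten concentrations in duplicate, 0.5% DMSO final, for 72 h. Bidirectional fit relative to DMSO baseline.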

Test [11] is described as follows: APR_HepG2_P-H2AX_72hr: Apredica 72-hour HepG2 Assay for H2AX Phosphorylation (AID 2282916).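 Further: phospho-histone H2A.x immunostain intensity per cell marking DNA damage.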 As to conditions: imaging, actives raise or lower the signal. The procedure, abridged:
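Following 72 hr treatment with 0.39–200 uM compound, HepG2 cells were formaldehyde-fixed, permeabilized and stained for phospho-H2A.x; signal was measured by high-content imaging and fitted bidirectionally against DMSO controls.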

The nature of test [12]: APR_HepG2_MitoticArrest_72hr: Apredica 72-hour HepG2 Assay for Mitotic Arrest (AID 2282918). Particulars: high-content imaging, actives raise or lower the signal. The procedure, abridged:
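Mitotic arrest in HepG2 is scored from phospho-histone H3 staining after 72 hr dosing across 0.39–200 uM, with DMSO at 0.5% v/v. Nuclei are identified by Hoechst 33342 and fluorescence intensity is quantified per cell.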

The nature of test [13]: APR_HepG2_MicrotubuleCSK_72hr: Apredica 72-hour HepG2 Assay for Microtubule CSK Stabilty (AID 2282919). As to conditions: HepG2 microtubule cytoskeleton, high-content imaging, actives raise or lower the signal. The essentials:
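Read-out is tubulin fluorescence intensity from high-content imaging of HepG2 cells, with nuclei identified by Hoechst 33342. Treatment lasts 72 h at 0.39–200 uM, and curves are fitted bidirectionally against the DMSO negative control.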

Test [14] in a line: APR_HepG2_P-H2AX_24hr: Apredica 24-hour HepG2 Assay for H2AX Phosphorylation (AID 2282920). Particulars: high-content imaging, actives raise or lower the signal. The essentials: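 Signal comes from a FITC-labeled secondary detecting phospho-histone H2A.x in fixed HepG2 cells, quantified by automated imaging at 20x. Dosing ran 24 hr across 0.39–200 uM with 0.5% v/v DMSO.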
Test [15] in a line: APR_HepG2_StressKinase_72hr: Apredica 72-hour HepG2 Assay for Stress Kinase (AID 2282921). Particulars: HepG2 stress kinase (phospho-c-Jun) imaging, actives raise or lower the signal. The procedure, abridged: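 Fluorescence intensity of Cy3-tagged anti-phospho-c-Jun antibody, quantified per cell from Hoechst-defined nuclei across six images per well, served as the read-out following 72 h exposure (0.39–200 uM, 0.5% v/v DMSO).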

Test [16] is described as follows: APR_HepG2_StressKinase_24hr: Apredica 24-hour HepG2 Assay for Stress Kinase (AID 2282922). Particulars: HepG2 stress kinase (phospho-c-Jun) imaging, actives raise or lower the signal. The essentials:
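HepG2, 24 hr dosing, 0.39–200 uM in duplicate, 0.5% DMSO; formaldehyde fix (3.7%), 0.5% Triton X-100; anti-phospho-c-Jun + Cy3 secondary, Hoechst counterstain; ArrayScan imaging; bidirectional curve fit vs DMSO baseline.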

Test [17] is described as follows: APR_HepG2_NuclearSize_72hr: Apredica 72-hour HepG2 Assay for Nuclear Size (AID 2282925). Particulars: high-content imaging, actives raise or lower the signal. The procedure, abridged:
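HepG2; cpd 0.39–200 uM, 10 conc, duplicate; 72 h; DMSO 0.5% v/v; fix 3.7% formaldehyde 30 min RT; Triton permeabilization; Hoechst 2 ug/mL; HCS imaging 20x; nuclear diameter; gain/loss fit vs DMSO.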

Test [18] can be described thus: ATG_CRE_CIS: Attagene CIS-FACTORIAL HepG2 Assay for human cAMP Responsive Element (CRE) binding protein 3 (AID 2282926). As to conditions: HepG2 CRE cis-reporter, Attagene multiplexed mRNA; actives raise or lower the signal. The procedure, abridged: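 We dosed HepG2 cells bearing multiple cis-promoter reporter units for 24 h and measured reporter mRNA by RT-PCR with capillary electrophoresis detection. Bidirectional concentration-response fitting used DMSO as negative control.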

Test [19] concerns the target CCAAT/enhancer-binding protein beta (Homo sapiens) (UniProt P17676). Kind of test: ATG_C_EBP_CIS: Attagene CIS-FACTORIAL HepG2 Assay for human CCAAT/Enhancer Binding Protein (C/EBP) beta (AID 2282927). Particulars: HepG2 Attagene cis-factorial transcription factor reporter; actives raise or lower the signal. The essentials: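 Changes in reporter mRNA, rather than exogenous chimeric receptor activity, reflect native C/EBP signalling in transfected HepG2 cells dosed for 24 h; transcripts are detected by RT-PCR and capillary electrophoresis.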

Test [20] in a line: ACEA_ER_80hr: ACEA Biosciences xCELLigence Real-Time Cell Analysis on Estrogen Receptor Agonism for Proliferation (AID 2282667; active means hit-call score of the fitted dose curve at least 0.9, where 1 is the maximum). Particulars: T47D proliferation, impedance (xCELLigence), 80 h. The procedure, abridged:
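Cell-growth kinetics were measured by impedance in T47D cells treated continuously with compound (top 100 uM final, 1:4 steps, 8 points). Activity at 80 h was scored as signal gain over the DMSO baseline.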

SMILES strings stand for the structures. Records with an inconclusive call do not appear. Some structures have more than one record in an assay (separate samples or runs), and their calls can disagree. Active and inactive are the calls of the source. How the source made its calls, unless noted: active means hit-call score of the fitted dose curve at least 0.9, where 1 is the maximum; inactive means score below 0.9.

CCAAT/enhancer-binding protein beta (Homo sapiens), sequence (P17676 whole entry, looked up): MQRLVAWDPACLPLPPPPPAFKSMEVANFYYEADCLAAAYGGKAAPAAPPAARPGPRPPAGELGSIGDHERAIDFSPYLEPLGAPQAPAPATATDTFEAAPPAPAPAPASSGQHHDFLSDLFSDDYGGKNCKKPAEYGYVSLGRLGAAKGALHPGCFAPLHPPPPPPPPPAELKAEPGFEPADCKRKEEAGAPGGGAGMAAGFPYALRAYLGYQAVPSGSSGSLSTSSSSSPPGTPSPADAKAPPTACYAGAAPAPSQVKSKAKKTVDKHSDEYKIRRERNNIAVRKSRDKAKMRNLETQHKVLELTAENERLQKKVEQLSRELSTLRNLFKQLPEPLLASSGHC

With `NC(=O)O`, the half-maximal activity concentration (AC50) (usually the concentration giving half of the maximal activity seen) is 10.7 µM (active) in [1]; 9.65 µM (active) in test [2]; 6.38 µM (active) in test [3]; 12.2 µM (active) in [4]; 5.54 µM (active) in [5]; 0.205 µM (active) in test [6]. Moreover, the concentration at half-maximal activity (AC50) in test [7] was 59.3 µM (active); in test [8] it was 9.29 µM (active); in [9] it was 12.2 µM (active); in test [10] it was 3.92 µM (active); in test [11], 4.73 µM (active); in [12], 4.17 µM (active). Further, the AC50 in test [13] is 3.05 µM (active); in [14], 9.46 µM (active); in test [15], 3.02 µM (active); in [16], 4.39 µM (active); in [17], 23.5 µM (active). The outcome in test [18] and in test [19] was inactive.

Take `O=C1C2(Cl)C3(Cl)C4(Cl)C(Cl)(Cl)C5(Cl)C3(Cl)C1(Cl)C5(Cl)C24Cl` (stereo not given): the concentration at half-maximal activity (AC50) in [1] is 44.6 µM (active); in test [3] it was 44.5 µM (active); in test [9], 24.7 µM (active); in [10] it was 22.5 µM (active); in test [11] it was 113 µM (active); in test [14] it was 46.6 µM (active). Besides, the AC50 in test [15] is 106 µM (active); in test [16] it was 60.5 µM (active); in test [17], 24.1 µM (active); in test [18] it was 14.3 µM (active); in test [19], 17.7 µM (active). In addition, the compound was called inactive in [2], in test [4], in test [5], in [6], in test [7] and in test [8]. For the same compound, the call in [12], in test [13], in [18] and in test [19] was inactive.

Turning to `O=C(O)C(F)(F)C(F)(F)C(F)(F)C(F)(F)C(F)(F)C(F)(F)C(F)(F)C(F)(F)C(F)(F)C(F)(F)F`, the AC50 in test [1] is 68.4 µM (active); in test [3], 83.1 µM (active); in [4], 56.7 µM (active); in test [5], 60.9 µM (active); in test [7], 76.3 µM (active); in [8] it was 66.9 µM (active). Also, the half-maximal activity concentration (AC50) was 68.8 µM (active) in test [9]; 83.3 µM (active) in [10]; 90.6 µM (active) in test [11]; 66.5 µM (active) in [12]; 71.5 µM (active) in test [14]; 73.8 µM (active) in [16]. Further, in test [19], the AC50 was 172 µM (active). In addition, the result in [2], in test [6], in test [13], in test [15], in test [17] and in [18] was inactive. The outcome in test [19] was inactive.

As to `Cc1ccc(N)cc1Cl`, the call in test [20], in [18] and in test [19] was inactive.

On to `CCC1(c2ccc(N)cc2)CCC(=O)NC1=O` (stereo not given), for which the result in [20], in test [18] and in [19] was inactive.

With `CC(C)(C)CC(C)(C)c1ccc(O)cc1`, the AC50 is 161 µM (active) in test [1]; 52.3 µM (active) in test [2]; 46 µM (active) in test [3]; 49.6 µM (active) in [5]; 25.3 µM (active) in test [6]; 35 µM (active) in test [8]. Besides, the concentration at half-maximal activity (AC50) in test [9] was 32 µM (active); in test [10], 43.4 µM (active). In addition, the compound was called inactive in test [4], in [7], in test [11], in [12], in test [13] and in [14]. The compound was called inactive in test [15], in test [16], in test [17], in test [18] and in [19].
